Inconclusive results are not listed. Entries that show only a call come without a potency. The source made the active and inactive calls. The call rests on the fitted dose curve; in most records, active means well fitted inhibition curve with a large enough effect; inconclusive means small, poorly fitted or top-dose-only effect; inactive means flat fitted curve, though single readings scatter.
Potency means the concentration at half of the fitted maximal effect.

The experiment can be described thus: P-glycoprotein substrates identified in KB-8-5-11 adenocarcinoma cell line, qHTS therapeutic library screen (AID 1346987). Further: nearly all actives have a fitted effect of over 65% in size. The following applies: KB-8-5-11 (P-gp overexpressing) viability, CellTiter-Glo, 72 h; series mostly up to 44.5 µM. The essentials: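 Human cervical adenocarcinoma KB-8-5-11 cells, selected in colchicine to over-express P-gp and assayed without it, were exposed for 72 h to titrated compounds. An ATP-based luminescent viability signal gave AC50.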
On the technique in general: In qHTS, concentration-response curves come from the screen itself.
For the molecule `C[C@@H]1O[C@@H](O[C@@H]2[C@@H](O)[C@H](O[C@@H]3[C@@H](O)[C@@H](O)[C@H](O[C@H]4[C@H](OC(=O)[C@]56CCC(C)(C)C[C@H]5C5=CCC7[C@@]8(C)C[C@H](O)[C@H](O[C@@H]9O[C@@H](C)[C@H](O)[C@@H](O)[C@H]9O)[C@@](C)(CO)C8CC[C@@]7(C)[C@]5(C)C[C@H]6O)O[C@H](C)[C@H](O)[C@@H]4O)O[C@H]3C)OC[C@H]2O)[C@H](O)[C@H](O)[C@H]1O` (stereo not given in full), the activity change, negative = cytotoxicity was 4.66% [at 9.29 µM] (inactive).
Consider `C=C1CC2(C(=O)O)CC1CCC2C1(C)CCCC2(C)C(=O)OC(O)C21` (stereo not given), for which the Potency entry was “inactive”.
`COC1=CC(=O)O[C@@H](/C=C/c2ccccc2)[C@@H]1O`: the Potency result was “inactive”.
As to `OCC1=CC[C@@H]2C=CO[C@@H](O[C@@H]3O[C@H](CO)[C@@H](O)[C@H](O)[C@H]3O)[C@H]12`, the Potency result was “inactive”.
With `CC1=CC(=O)CC(C)(C)C1CCC(C)OC1OC(COC(=O)c2cc(O)c(O)c(O)c2)C(O)C(O)C1O` (stereo not given), the Potency entry is “inactive”.
For `CC1(C)CC2C(C1)C1(C)CCC13OC3(CO)C2O` (stereo not given), the Potency result is “inactive”.
As to `CN(NC(=O)CC(=O)NN(C)C(=S)c1ccccc1)C(=S)c1ccccc1`, the Potency was 51.7 nM (active).
Still for that read-out and setting: under `CC(C)C1=CC2=CCC3[C@](C)(CCC[C@@]3(C)C(=O)O)C2CC1O` (stereo not given in full) stands “inactive”; under `CC1=C2CC3OC3(C)CCC3OC3(C)CC2OC1=O` (stereo not given), “inactive”.
Still for that read-out and setting: the result for `CC1(C)CC[C@]2(C(=O)O[C@@H]3O[C@H](CO)[C@@H](O)[C@H](O)[C@H]3O)CC[C@]3(C)C(=CCC4[C@@]5(C)C[C@@H](O)[C@H](O)[C@@](C)(CO)C5CC[C@]43C)C2C1` (stereo not given in full) reads “inactive”; that for `CCCCCCCCCCCCCCCCCCOP(=O)([O-])OC1CC[N+](C)(C)CC1`, “inactive”.
As for `Cc1ccc(Sc2cncc3sc(C(N)=O)cc23)cc1`, the Potency entry was “inactive”.
Same read-out and setting: the result for `COc1ccc(C(O[C@@H]2O[C@H](CO)[C@@H](O)[C@H](O)[C@H]2O)C(CO)Oc2ccc(/C=C/CO)cc2OC)cc1O` (stereo not given in full) reads “inactive”; that for `CC(NC(=O)CC(=O)O)c1nc2ccccc2c(=O)[nH]1` (stereo not given), “inactive”.
Regarding `C=CC(C)(O)CC/C=C(\C)C(=O)OC1CC2(C(=O)O)CCC3(C)C(=CCC4C5(C)CCC(OC6OC(COC7OCC(O)C(O)C7O)C(O)C(OC7OCC(O)C(O)C7O)C6OC6OC(CO)C(O)C(O)C6OC6OCC(O)C(O)C6O)C(C)(C)C5CCC43C)C2CC1(C)C` (stereo not given), the outcome is “inactive [at 9.29 µM]”.
